Common to all, as to test: DAPPL (digital affinity profiling via proximity ligation, sequencing); 10 mM Tris-HCl pH 7.5, 50 mM NaCl, 1 mM DTT, 4% glycerol, room temperature, 30 min; GST-TFs on glutathione beads, 16-mer random dsDNA library, 0.1% formaldehyde crosslink after washing; high values mean tight binding
In one assay the target is T1, FEV (Homo sapiens, UniProt Q99581 1-238).
T1 sequence: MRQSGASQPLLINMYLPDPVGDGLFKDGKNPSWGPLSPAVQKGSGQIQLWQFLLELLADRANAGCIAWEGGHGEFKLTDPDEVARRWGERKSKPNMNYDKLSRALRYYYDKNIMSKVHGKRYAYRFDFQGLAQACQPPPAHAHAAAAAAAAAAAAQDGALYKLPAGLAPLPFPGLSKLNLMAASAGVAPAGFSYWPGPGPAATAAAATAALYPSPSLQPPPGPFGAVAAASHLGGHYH
The following applies: protein: recombinant; tags: N-terminal GST; dsDNA, one strand shown. In outline:
(§1)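 In yeast, human transcription factors were expressed with a GST fusion, then pulled down on glutathione beads and given DNA barcodes. Pooled with a tag-only sample, they were exposed to 200 nmole of a 16-mer random double-stranded DNA library (Tris/NaCl/DTT/glycerol buffer, room temperature, 30 min), washed, crosslinked with 0.1% formaldehyde, proximity-ligated using BsaI/T4 ligase for 1 h at 37 °C, PCR-amplified and read on an Illumina NextSeq500. Each hexamer's frequency of reads for a factor, divided by the matching frequency for the tag-only sample, gives the binding signal.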

In another assay the target is ETV5 (Homo sapiens, UniProt P41161 1-510). The following applies: protein: recombinant; tags: N-terminal GST; dsDNA, one strand shown. In outline: as §1
ETV5, sequence (P41161 whole entry): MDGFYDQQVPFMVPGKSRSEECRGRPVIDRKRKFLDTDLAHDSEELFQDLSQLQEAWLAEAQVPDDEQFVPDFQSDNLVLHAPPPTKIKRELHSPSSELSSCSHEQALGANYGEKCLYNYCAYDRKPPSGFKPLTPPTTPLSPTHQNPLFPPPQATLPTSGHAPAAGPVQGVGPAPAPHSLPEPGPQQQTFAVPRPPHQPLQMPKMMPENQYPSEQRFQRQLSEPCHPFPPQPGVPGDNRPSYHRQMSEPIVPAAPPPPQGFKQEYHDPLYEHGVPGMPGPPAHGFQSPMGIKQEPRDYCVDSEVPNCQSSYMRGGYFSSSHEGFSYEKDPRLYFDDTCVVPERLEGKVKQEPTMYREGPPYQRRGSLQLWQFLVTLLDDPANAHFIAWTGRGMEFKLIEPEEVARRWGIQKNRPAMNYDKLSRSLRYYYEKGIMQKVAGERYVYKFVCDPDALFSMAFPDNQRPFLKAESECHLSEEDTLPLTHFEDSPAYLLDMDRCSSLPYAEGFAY
The target in a further assay is HSF1 (Homo sapiens, UniProt Q00613 1-529). To be noted: protein: recombinant; tags: N-terminal GST; chain copies: 3; dsDNA, one strand shown. An outline of the steps:
as §1

In another assay the target is T2, SPIC (Homo sapiens, UniProt Q8N5J4 1-248).
T2 sequence: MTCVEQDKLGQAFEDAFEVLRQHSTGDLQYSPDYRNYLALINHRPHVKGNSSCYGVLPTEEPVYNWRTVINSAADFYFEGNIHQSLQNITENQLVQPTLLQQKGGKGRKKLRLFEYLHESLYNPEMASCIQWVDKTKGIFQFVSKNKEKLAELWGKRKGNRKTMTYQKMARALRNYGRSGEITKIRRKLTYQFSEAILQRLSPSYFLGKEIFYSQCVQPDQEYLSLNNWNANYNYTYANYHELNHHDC
The following applies: protein: recombinant; tags: N-terminal GST; dsDNA, one strand shown. In outline:
as §1

Another assay addresses ELF4 (Homo sapiens, UniProt Q99607 1-663). To be noted: protein: recombinant; tags: N-terminal GST; dsDNA, one strand shown. In outline: as §1
Another assay concerns the target T3, ELK4 (Homo sapiens, UniProt P28324-2 1-405).
T3 sequence: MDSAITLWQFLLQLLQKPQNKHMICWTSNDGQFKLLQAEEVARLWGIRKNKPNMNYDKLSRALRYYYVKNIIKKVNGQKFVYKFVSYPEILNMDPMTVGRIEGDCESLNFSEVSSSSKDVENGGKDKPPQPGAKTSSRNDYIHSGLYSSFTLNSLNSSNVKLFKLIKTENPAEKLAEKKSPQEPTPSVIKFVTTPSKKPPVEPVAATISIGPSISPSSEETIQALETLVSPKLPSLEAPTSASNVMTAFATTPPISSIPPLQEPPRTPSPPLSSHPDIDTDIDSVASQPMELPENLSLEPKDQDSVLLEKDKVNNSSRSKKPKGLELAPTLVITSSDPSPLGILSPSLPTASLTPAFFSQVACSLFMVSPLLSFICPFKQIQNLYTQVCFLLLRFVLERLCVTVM
To be noted: protein: recombinant; tags: N-terminal GST; dsDNA, one strand shown. In outline: as §1

The target of another assay is T4, ETV2 (Homo sapiens, UniProt O00321 1-342).
T4 sequence: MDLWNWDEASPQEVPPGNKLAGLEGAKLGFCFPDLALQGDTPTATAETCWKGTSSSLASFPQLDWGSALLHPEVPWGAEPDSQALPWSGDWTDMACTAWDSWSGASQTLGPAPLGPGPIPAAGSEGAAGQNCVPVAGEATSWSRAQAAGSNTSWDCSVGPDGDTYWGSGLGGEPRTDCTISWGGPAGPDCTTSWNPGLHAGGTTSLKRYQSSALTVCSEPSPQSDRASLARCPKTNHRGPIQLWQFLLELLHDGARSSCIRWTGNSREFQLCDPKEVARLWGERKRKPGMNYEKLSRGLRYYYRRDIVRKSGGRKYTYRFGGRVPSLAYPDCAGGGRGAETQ
The following applies: protein: recombinant; tags: N-terminal GST; dsDNA, one strand shown. In outline:
as §1

The target of another assay is T5, ELF3 (Homo sapiens, UniProt P78545 1-371).
T5 sequence: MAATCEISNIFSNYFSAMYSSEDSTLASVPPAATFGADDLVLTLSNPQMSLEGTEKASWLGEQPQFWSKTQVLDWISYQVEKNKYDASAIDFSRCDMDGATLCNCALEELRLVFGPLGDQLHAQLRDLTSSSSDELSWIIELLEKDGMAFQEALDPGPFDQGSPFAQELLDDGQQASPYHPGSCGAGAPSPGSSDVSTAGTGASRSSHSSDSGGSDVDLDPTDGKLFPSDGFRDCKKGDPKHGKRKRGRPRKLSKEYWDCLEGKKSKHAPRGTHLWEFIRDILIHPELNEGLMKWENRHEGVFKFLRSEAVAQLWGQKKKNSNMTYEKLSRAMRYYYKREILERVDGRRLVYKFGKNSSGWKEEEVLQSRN
The following applies: protein: recombinant; tags: N-terminal GST; dsDNA, one strand shown. In outline:
as §1

A further assay addresses CRX (Homo sapiens, UniProt O43186 1-299). To be noted: protein: recombinant; tags: N-terminal GST; dsDNA, one strand shown. In outline:
as §1

Another assay has as its target ETV1 (Homo sapiens, UniProt P50549 1-477). To be noted: protein: recombinant; tags: N-terminal GST; dsDNA, one strand shown. In outline: as §1
A further assay addresses T6, ERF (Homo sapiens, UniProt P50548 1-548).
T6 sequence: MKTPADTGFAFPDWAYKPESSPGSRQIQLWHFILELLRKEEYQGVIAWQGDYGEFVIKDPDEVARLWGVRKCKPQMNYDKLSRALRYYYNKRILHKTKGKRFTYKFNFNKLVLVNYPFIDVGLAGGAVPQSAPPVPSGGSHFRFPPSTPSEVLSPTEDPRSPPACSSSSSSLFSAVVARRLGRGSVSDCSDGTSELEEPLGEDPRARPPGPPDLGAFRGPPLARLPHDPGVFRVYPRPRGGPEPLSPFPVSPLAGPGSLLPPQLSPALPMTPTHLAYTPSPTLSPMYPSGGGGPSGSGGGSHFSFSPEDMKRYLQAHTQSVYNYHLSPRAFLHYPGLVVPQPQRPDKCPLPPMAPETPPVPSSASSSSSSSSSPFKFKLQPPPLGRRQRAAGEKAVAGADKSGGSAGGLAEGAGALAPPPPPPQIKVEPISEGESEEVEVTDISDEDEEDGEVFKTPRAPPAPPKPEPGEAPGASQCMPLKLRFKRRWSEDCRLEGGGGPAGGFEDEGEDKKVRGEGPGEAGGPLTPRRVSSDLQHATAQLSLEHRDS
The following applies: protein: recombinant; tags: N-terminal GST; dsDNA, one strand shown. In outline: as §1

Another assay addresses T7, ETV3L (Homo sapiens, UniProt Q6ZN32 1-361).
T7 sequence: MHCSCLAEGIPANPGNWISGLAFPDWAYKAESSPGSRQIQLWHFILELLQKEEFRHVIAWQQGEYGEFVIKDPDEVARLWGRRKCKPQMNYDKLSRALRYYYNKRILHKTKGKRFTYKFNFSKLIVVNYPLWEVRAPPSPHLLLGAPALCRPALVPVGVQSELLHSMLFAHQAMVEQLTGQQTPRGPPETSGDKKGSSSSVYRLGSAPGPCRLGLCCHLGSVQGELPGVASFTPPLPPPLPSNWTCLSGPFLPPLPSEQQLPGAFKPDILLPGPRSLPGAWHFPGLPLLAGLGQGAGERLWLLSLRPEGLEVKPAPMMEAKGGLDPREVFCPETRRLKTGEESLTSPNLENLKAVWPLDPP
The following applies: protein: recombinant; tags: N-terminal GST; dsDNA, one strand shown. An outline of the steps: as §1

The next assay concerns the target T8, ETS2 (Homo sapiens, UniProt P15036 1-469).
T8 sequence: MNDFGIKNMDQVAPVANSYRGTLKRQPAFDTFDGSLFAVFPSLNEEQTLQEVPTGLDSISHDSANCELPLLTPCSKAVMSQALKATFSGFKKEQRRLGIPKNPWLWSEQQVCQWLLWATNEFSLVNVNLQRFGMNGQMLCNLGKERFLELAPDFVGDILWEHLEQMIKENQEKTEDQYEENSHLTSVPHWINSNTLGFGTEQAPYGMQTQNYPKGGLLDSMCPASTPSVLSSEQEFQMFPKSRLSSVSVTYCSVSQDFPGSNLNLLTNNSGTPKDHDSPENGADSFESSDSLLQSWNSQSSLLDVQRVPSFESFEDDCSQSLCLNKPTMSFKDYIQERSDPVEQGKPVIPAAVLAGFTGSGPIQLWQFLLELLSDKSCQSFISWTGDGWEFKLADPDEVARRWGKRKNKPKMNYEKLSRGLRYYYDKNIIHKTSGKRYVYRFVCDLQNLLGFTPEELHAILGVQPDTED
To be noted: protein: recombinant; tags: N-terminal GST; dsDNA, one strand shown. In outline: as §1

In a further assay the target is T9, SPDEF (Homo sapiens, UniProt O95238 1-335).
T9 sequence: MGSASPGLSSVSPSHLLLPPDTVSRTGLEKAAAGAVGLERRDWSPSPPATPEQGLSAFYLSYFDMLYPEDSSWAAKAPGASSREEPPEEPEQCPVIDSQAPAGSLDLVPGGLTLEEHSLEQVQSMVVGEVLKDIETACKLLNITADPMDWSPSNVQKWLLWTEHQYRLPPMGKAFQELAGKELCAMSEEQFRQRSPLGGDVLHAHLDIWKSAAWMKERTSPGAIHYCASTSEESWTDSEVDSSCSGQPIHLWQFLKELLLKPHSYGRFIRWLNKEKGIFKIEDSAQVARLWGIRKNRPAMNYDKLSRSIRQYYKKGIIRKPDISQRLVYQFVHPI
The following applies: protein: recombinant; tags: N-terminal GST; dsDNA, one strand shown. In outline: as §1

In the next assay the target is T10, ETV7 (Homo sapiens, UniProt Q9Y603 1-341).
T10 sequence: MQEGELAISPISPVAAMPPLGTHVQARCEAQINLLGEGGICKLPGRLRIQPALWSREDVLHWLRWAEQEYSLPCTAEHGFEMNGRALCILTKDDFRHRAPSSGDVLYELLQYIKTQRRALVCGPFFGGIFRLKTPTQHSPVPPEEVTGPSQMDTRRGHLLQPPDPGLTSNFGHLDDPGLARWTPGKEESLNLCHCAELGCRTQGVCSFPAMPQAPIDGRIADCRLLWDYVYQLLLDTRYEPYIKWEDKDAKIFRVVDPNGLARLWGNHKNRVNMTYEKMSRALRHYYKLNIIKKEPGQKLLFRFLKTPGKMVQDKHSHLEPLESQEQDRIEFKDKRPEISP
The following applies: protein: recombinant; tags: N-terminal GST; dsDNA, one strand shown. An outline of the steps:
as §1

The next assay deals with T11, ELF5 (Homo sapiens, UniProt Q9UKW6-2 1-255).
T11 sequence: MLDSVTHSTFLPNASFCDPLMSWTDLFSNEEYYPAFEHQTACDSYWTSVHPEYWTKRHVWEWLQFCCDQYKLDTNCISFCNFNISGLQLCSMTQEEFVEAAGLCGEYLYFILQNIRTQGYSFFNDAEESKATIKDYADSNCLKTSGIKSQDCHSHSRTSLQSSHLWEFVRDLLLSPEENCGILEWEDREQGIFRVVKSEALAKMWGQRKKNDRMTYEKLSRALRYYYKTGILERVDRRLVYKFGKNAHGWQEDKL
To be noted: protein: recombinant; tags: N-terminal GST; dsDNA, one strand shown. In outline: as §1

The next assay addresses T12, ETV3 (Homo sapiens, UniProt P41162-2 1-143).
T12 sequence: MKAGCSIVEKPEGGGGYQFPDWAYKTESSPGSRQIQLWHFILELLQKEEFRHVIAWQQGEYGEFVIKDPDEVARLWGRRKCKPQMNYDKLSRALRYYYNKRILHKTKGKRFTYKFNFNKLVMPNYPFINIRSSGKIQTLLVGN
To be noted: protein: recombinant; tags: N-terminal GST; dsDNA, one strand shown. An outline of the steps:
as §1

A further assay deals with ETV6 (Homo sapiens, UniProt P41212 1-452). To be noted: protein: recombinant; tags: N-terminal GST; dsDNA, one strand shown. An outline of the steps:
as §1

HSF1, sequence (Q00613 whole entry): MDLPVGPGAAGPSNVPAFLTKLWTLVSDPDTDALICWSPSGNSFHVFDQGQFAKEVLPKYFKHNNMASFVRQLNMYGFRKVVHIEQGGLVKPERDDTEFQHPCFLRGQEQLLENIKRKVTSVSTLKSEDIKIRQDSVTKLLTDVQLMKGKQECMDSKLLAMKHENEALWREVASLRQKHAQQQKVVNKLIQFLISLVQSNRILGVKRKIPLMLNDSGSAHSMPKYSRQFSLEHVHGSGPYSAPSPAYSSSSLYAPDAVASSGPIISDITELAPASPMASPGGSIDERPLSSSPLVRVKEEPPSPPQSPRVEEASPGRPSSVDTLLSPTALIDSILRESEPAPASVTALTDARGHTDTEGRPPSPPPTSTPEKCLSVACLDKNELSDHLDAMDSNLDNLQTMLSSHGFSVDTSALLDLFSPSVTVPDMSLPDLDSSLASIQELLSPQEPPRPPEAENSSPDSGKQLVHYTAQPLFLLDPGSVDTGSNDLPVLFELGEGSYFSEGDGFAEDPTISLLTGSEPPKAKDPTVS
ETV6, sequence (P41212 whole entry): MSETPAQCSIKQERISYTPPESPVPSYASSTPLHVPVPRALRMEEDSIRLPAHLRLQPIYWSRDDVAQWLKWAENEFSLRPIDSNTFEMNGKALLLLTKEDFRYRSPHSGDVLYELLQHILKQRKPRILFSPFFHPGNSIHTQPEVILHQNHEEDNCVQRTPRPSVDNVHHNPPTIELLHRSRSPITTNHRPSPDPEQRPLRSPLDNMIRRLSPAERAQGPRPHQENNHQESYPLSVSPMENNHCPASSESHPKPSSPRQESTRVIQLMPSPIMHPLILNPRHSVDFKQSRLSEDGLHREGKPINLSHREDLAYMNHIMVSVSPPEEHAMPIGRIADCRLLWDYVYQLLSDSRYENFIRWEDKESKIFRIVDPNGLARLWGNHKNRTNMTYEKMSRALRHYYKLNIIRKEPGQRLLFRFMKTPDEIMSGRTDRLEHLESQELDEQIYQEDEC
ETV1, sequence (P50549 whole entry): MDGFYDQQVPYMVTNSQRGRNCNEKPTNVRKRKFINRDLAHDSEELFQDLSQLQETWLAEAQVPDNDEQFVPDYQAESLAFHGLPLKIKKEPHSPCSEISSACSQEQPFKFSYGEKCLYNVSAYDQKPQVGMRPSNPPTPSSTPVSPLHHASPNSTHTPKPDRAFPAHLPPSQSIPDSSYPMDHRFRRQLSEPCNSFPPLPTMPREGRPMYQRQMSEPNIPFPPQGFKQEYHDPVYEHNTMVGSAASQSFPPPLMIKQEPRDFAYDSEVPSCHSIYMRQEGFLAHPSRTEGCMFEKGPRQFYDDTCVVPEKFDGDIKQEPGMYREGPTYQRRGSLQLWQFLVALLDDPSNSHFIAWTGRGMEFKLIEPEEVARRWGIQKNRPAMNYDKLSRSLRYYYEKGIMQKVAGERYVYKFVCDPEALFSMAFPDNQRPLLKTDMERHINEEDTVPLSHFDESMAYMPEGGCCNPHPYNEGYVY
ELF4, sequence (Q99607 whole entry): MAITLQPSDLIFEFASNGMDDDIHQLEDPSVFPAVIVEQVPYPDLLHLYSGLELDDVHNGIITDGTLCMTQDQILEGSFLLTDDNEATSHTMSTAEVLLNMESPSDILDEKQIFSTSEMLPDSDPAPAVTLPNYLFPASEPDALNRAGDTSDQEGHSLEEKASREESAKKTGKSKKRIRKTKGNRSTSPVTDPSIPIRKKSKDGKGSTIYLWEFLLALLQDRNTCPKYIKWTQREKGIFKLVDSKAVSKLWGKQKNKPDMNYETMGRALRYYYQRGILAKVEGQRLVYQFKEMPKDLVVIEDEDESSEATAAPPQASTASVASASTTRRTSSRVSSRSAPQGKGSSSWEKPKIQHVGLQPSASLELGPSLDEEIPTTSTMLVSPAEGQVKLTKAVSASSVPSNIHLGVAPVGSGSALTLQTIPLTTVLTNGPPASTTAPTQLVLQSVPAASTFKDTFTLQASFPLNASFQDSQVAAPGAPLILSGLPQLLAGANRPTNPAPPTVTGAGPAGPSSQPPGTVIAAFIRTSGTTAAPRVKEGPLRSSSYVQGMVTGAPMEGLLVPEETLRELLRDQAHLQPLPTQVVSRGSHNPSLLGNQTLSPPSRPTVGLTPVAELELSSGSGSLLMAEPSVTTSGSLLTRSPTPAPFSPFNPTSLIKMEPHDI
CRX, sequence (O43186 whole entry): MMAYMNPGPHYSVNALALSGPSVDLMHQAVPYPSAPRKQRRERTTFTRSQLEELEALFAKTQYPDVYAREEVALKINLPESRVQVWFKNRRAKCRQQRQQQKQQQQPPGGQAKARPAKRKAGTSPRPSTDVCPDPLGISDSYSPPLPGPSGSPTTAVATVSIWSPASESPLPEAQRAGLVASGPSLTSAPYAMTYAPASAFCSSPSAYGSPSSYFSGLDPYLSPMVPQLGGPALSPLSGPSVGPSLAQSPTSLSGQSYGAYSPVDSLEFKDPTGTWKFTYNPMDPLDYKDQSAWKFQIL

In the case of TCTTGC, the binding signal in the assay with FEV was 1.24 fold enrichment (6-mer frequency, TF over GST control); with ETV5 it was 1.39 fold enrichment (6-mer frequency, TF over GST control); with HSF1 it was 1.2 fold enrichment (6-mer frequency, TF over GST control); with SPIC, 1.36 fold enrichment (6-mer frequency, TF over GST control); in the assay with ELF4, 1.32 fold enrichment (6-mer frequency, TF over GST control); with ELK4, 1.3 fold enrichment (6-mer frequency, TF over GST control). Further, the binding signal with ETV2 is 1.36 fold enrichment (6-mer frequency, TF over GST control); in the assay with ELF3, 1.4 fold enrichment (6-mer frequency, TF over GST control); in the assay with CRX, 1.21 fold enrichment (6-mer frequency, TF over GST control); in the assay with ETV1, 1.4 fold enrichment (6-mer frequency, TF over GST control); with ERF, 1.4 fold enrichment (6-mer frequency, TF over GST control); with ETV3L, 1.36 fold enrichment (6-mer frequency, TF over GST control). Further, the binding signal with ETS2 was 1.35 fold enrichment (6-mer frequency, TF over GST control); in the assay with SPDEF, 1.33 fold enrichment (6-mer frequency, TF over GST control); with ETV7 it was 1.38 fold enrichment (6-mer frequency, TF over GST control); in the assay with ELF5, 1.34 fold enrichment (6-mer frequency, TF over GST control); in the assay with ETV3, 1.47 fold enrichment (6-mer frequency, TF over GST control); with ETV6, 1.18 fold enrichment (6-mer frequency, TF over GST control).

Values taken from PMC7862700, “An all-to-all approach to the identification of sequence-specific readers for epigenetic DNA modifications on cytosine”.
